Source: PubChem BioAssay (NCI)
Where “and” joins values, the source holds several entries; their conditions need not be identical. Identical values can stand only once. About 83,000 compounds went through this panel and 20% of them were active in at least one assay; those are over-represented in the sample as a whole.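 In brief: 96-well plates, 48 h treatment, single concentration, percent growth endpoint.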 Calls of active or inactive are those of the source. How the source made its calls: active means growth percent below 10; inactive means the rest.

Tests used:
Assay in all cases: NCI-60 one-dose screen, 48 h (100 = growth as untreated, 0 = no growth, -100 = all killed)
Details in all cases: 10 µM unless noted
NCI-H23 lung = system: NCI-H23 lung
NCI-H226 lung = system: NCI-H226 lung
NCI-H322M lung = system: NCI-H322M lung
HOP-62 NSCLC = system: HOP-62 NSCLC
NCI-H460 lung = system: NCI-H460 lung
HOP-92 NSCLC = system: HOP-92 NSCLC
NCI-H522 lung = system: NCI-H522 lung
A549/ATCC NSCLC = system: A549/ATCC NSCLC
786-0 renal = system: 786-0 renal
COLO 205 colon = system: COLO 205 colon
DU-145 prostate = system: DU-145 prostate
K-562 leukemia = system: K-562 leukemia
MALME-3M melanoma = system: MALME-3M melanoma
MDA-MB-231 breast = system: MDA-MB-231 breast
RXF 393 renal = system: RXF 393 renal
SF-268 CNS = system: SF-268 CNS
SF-295 CNS = system: SF-295 CNS
SF-539 CNS = system: SF-539 CNS
UACC-257 melanoma = system: UACC-257 melanoma
M14 melanoma = system: M14 melanoma

Compound | growth (NCI-H23 lung) | growth (NCI-H226 lung) | growth (NCI-H322M lung) | growth (HOP-62 NSCLC) | growth (NCI-H460 lung) | growth (HOP-92 NSCLC) | growth (NCI-H522 lung) | growth (A549/ATCC NSCLC) | growth (786-0 renal) | growth (COLO 205 colon) | growth (DU-145 prostate) | growth (K-562 leukemia) | growth (MALME-3M melanoma) | growth (MDA-MB-231 breast) | growth (RXF 393 renal) | growth (SF-268 CNS) | growth (SF-295 CNS) | growth (SF-539 CNS) | growth (UACC-257 melanoma) | growth (M14 melanoma)
Cc1c(CC(=O)OCCO)cc(-c2ccc(Cl)cc2)n1-c1ccccc1 | 82.3% (inactive) | 93.9% (inactive) | 106% (inactive) | 95% (inactive) | 104% (inactive) | 97.4% (inactive) | 82.6% (inactive) | 94% (inactive) | 102% (inactive) | 109% (inactive) | 102% (inactive) | 70.5% (inactive) | 103% (inactive) | 95.4% (inactive) | 107% (inactive) | 94.5% (inactive) | 96.6% (inactive) | 101% (inactive) | 98.9% (inactive) | 109% (inactive)
c1ccc(-c2cc(-c3cc(-c4ccccc4)on3)no2)cc1 | 74.9% (inactive) | 98.8% (inactive) | 89.9% (inactive) | 107% (inactive) | 45% (inactive) | 86.1% (inactive) | 62.2% (inactive) | 78.9% (inactive) | 106% (inactive) | 94.2% (inactive) | 9.62% (active) | 77.7% (inactive) | 114% (inactive) | 105% (inactive) | 74.8% (inactive) | 90.1% (inactive) | 82.2% (inactive) | 91.3% (inactive) | 79.6% (inactive) | 109% (inactive)
O=C(Nc1cc(C(F)(F)F)cc(C(F)(F)F)c1)c1cc(Cl)ccc1O | -25.2% (active) and -11.5% (active) | -27.9% (active) | -3.01% (active) and 1.1% (active) | -27.3% (active) and -3.41% (active) | 0.0882% (active) and 2.21% (active) | -19.6% (active) and -14.1% (active) | -45.5% (active) and -23% (active) | -7.9% (active) and 5.51% (active) | -41.1% (active) and -48.8% (active) | -83.1% (active) and -64.5% (active) | 14.4% (inactive) and 5.91% (active) | 2.85% (active) and 5.08% (active) | -38.3% (active) and -37.1% (active) | -11.4% (active) and -22.8% (active) | -40% (active) and -5.38% (active) | 11.7% (inactive) and -7.95% (active) | -63.1% (active) and -66.9% (active) | -31% (active) and -18% (active) | -52.7% (active) and -18.1% (active) | -6.08% (active) and -32.7% (active)
Cc1nc2sc(C(=O)Nc3cccc4ncccc34)c(N)c2cc1C(C)O (stereo not given) | 80.4% (inactive) | 85.1% (inactive) | 79.7% (inactive) | 68.1% (inactive) | 80.9% (inactive) | 70.5% (inactive) | 34.7% (inactive) | 81.3% (inactive) | 86.2% (inactive) | 107% (inactive) | 109% (inactive) | 28.8% (inactive) | 74.5% (inactive) | 76.1% (inactive) | 70.1% (inactive) | 87.7% (inactive) | 59.8% (inactive) | 82.4% (inactive) | 75.9% (inactive) | 62% (inactive)
O=C(CCN1CCOCC1)Nc1cccc(-n2cc(-c3ccncc3)c(-c3ccc(Cl)c(O)c3)n2)c1 | 51.7% (inactive) | 71% (inactive) | 60.4% (inactive) | 28% (inactive) | 17.8% (inactive) | 23.7% (inactive) | 5.83% (active) | 35.8% (inactive) | 11.7% (inactive) | 0.424% (active) | 13% (inactive) | 20.2% (inactive) | 66.3% (inactive) | 55.4% (inactive) | 22.2% (inactive) | 37% (inactive) | 6.52% (active) | -19.7% (active) | 66.2% (inactive) | 5.06% (active)
CN1Cn2c(ccc2C(F)(F)F)C(=O)CS1(=O)=O | 108% (inactive) | 111% (inactive) | 104% (inactive) | 100% (inactive) | 110% (inactive) | 102% (inactive) | 103% (inactive) | 108% (inactive) | 96.7% (inactive) | 116% (inactive) | 114% (inactive) | 110% (inactive) | 90.2% (inactive) | 106% (inactive) | 135% (inactive) | 108% (inactive) | 103% (inactive) | 94.3% (inactive) | 102% (inactive) | 104% (inactive)
CCOC(=O)N(O)c1ccc(/C=C/c2ccccc2)cc1 | 75.9% (inactive) and 51.3% (inactive) | -39.4% (active) | 79.6% (inactive) and 76.4% (inactive) | 66.5% (inactive) | 23.5% (inactive) and 22% (inactive) | 67.4% (inactive) | 67.5% (inactive) and 48.4% (inactive) | 44% (inactive) and 77.1% (inactive) | 70.3% (inactive) and 73.7% (inactive) | 88.5% (inactive) and 84.7% (inactive) | 65.7% (inactive) and 61.4% (inactive) | 39.9% (inactive) and 40.3% (inactive) | 96.6% (inactive) and 117% (inactive) | 67.3% (inactive) and 54% (inactive) | 76.8% (inactive) and 69.1% (inactive) | 86.3% (inactive) and 81.3% (inactive) | 41.7% (inactive) and 11.4% (inactive) | 96.5% (inactive) and 85.1% (inactive) | -40.5% (active) and -36.8% (active) | 66.7% (inactive) and 58.8% (inactive)
COc1ccc(-c2cc(=O)c3c(O)cc(O)cc3o2)cc1 | 96.3% (inactive) and 100% (inactive) | 106% (inactive) | 109% (inactive) and 103% (inactive) | 113% (inactive) and 114% (inactive) | 104% (inactive) and 97.2% (inactive) | 95.4% (inactive) and 75% (inactive) | 83.2% (inactive) and 77.9% (inactive) | 97.1% (inactive) and 94.8% (inactive) | 107% (inactive) | 101% (inactive) | 103% (inactive) and 97.8% (inactive) | 91.5% (inactive) | 113% (inactive) and 110% (inactive) | 113% (inactive) and 91.4% (inactive) | 121% (inactive) and 116% (inactive) | 98.5% (inactive) and 99.4% (inactive) | 101% (inactive) and 104% (inactive) | 94.5% (inactive) and 105% (inactive) | 127% (inactive) and 126% (inactive) | 118% (inactive) and 122% (inactive)
